In the supplement of paper PMC10849652:
About 7,900 targets were measured; listed, in parts, are those with a hit and a random draw of the rest. About 0.6% of all pairs of compound and target were hits.

Legend:
Test in all cases: log2 fold change, soluble protein after heating vs DMSO (PISA); higher = thermal stabilisation; K562 cells, 10 uM, 30 min; active = over 0.2 and 3.5 SD of the protein, either way, in both replicates (recomputed)
IRAK-1-4 Inhibitor I = compound: C1COCCN1CCN2C3=CC=CC=C3N=C2NC(=O)C4=CC(=CC=C4)[N+](=O)[O-] [IRAK-1-4 Inhibitor I]
In short: (§1)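 K562 cells at 2×10^6 cells/mL were treated with 10 μM compound for 30 min. Aliquots were heated for 3 min across 48°C-58°C, pooled, and extracted in PBS with 0.5% NP-40 at 4°C; soluble protein was the supernatant after 21,000xg for 90 min. Soluble protein was quantified by TMTpro 16plex LC-MS/MS with channel sums equalised, and reported as log2 fold change in thermal stability against DMSO controls, with values from duplicates.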

ibrutinib = compound: C=CC(=O)N1CCC[C@@H](n2nc(-c3ccc(Oc4ccccc4)cc3)c3c(N)ncnc32)C1 [ibrutinib]
In short: as §1

[1] = compound: CC(=O)c1cnc2ccc(-c3cc(Cl)c(O)c(Cl)c3)nc2c1N[C@H]1CC[C@H](CN(C)C)CC1
In short: as §1

ralimetinib = compound: CC(C)(C)Cn1c(N)nc2ccc(-c3[nH]c(C(C)(C)C)nc3-c3ccc(F)cc3)nc21 [ralimetinib]
In short: as §1

[2] = compound: CC(C)(O)CC(=O)NCCn1ccc2ncnc(Nc3ccc(Oc4cccc(C(F)(F)F)c4)c(Cl)c3)c21
In short: as §1

[3] = compound: CC(C)C1=C2N=C(C=C(N2N=C1)NCC3=CC=CC=C3)NCCCCCCN
In short: as §1

[4] = compound: CC(C)C[C@@H](C=O)NC(=O)[C@H](CC(C)C)NC(=O)[C@H](CC(C)C)NC(=O)OCc1ccccc1
In short: as §1

pinometostat = compound: CC(C)N(C[C@H]1O[C@@H](n2cnc3c(N)ncnc32)[C@H](O)[C@@H]1O)[C@H]1C[C@@H](CCc2nc3cc(C(C)(C)C)ccc3[nH]2)C1 [pinometostat]
In short: as §1

[5] = compound: CC1=C(C(CC(=O)N1)C2=CC=C(C=C2)C(F)(F)F)C(=O)NC3=C(C=C4C(=C3)C=NN4)F
In short: as §1

[6] = compound: CC1=C(C2=C(C=C1)C(=O)C3=CC=CC=C3N2CCCN)C
In short: as §1

Measured: log2 fold change

CKB (UniProt P12277)
Sequence of UniProt P12277 (P12277 whole entry, looked up): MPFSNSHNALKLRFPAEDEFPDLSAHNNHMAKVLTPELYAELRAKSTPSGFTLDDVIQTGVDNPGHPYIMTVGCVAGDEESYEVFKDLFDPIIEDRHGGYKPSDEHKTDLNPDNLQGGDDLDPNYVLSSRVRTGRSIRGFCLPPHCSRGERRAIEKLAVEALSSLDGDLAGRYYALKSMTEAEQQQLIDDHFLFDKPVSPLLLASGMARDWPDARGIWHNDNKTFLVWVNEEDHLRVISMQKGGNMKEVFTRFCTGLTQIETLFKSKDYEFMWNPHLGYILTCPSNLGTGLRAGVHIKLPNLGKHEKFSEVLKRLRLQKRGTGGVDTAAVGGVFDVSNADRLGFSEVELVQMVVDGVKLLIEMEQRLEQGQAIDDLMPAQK
inactive: IRAK-1-4 Inhibitor I 0.014 | ibrutinib -0.024 | [1] -0.009 | ralimetinib -0.01 | [2] -0.077 | [3] -0.045 | [4] 0.021 | pinometostat -0.02 | [5] -0.014 | [6] 0.059

CRK (UniProt P46108)
Sequence of UniProt P46108 (P46108 whole entry, looked up): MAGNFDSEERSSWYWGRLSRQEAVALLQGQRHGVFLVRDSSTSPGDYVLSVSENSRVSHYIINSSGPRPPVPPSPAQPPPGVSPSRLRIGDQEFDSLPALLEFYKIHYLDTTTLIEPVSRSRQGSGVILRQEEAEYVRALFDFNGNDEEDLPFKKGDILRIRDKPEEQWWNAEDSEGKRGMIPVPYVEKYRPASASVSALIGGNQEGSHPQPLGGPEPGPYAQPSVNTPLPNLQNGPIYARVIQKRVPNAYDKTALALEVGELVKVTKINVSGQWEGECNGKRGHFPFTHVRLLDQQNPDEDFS
inactive: IRAK-1-4 Inhibitor I -0.046 | ibrutinib -0.097 | ralimetinib -0.013 | [2] -0.007 | [3] -0.003 | [4] 0.032 | pinometostat -0.037 | [5] -0.011 | [6] 0.07
active: [1] -0.887

CS (UniProt O75390)
Sequence of UniProt O75390 (O75390 whole entry, looked up): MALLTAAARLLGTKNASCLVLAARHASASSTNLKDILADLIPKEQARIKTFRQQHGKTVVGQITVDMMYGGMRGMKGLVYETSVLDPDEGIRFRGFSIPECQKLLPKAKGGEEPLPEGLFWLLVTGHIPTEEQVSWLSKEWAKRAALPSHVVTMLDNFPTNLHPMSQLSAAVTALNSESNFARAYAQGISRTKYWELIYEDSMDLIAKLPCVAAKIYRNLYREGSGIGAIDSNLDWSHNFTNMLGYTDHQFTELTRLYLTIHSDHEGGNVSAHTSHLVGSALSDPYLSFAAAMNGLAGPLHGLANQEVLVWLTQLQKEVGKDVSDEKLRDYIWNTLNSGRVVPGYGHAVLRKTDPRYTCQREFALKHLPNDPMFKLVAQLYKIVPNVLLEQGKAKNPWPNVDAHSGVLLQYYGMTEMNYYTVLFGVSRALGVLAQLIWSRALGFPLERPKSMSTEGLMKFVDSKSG
inactive: IRAK-1-4 Inhibitor I 0.02 | ibrutinib -0.004 | [1] 0.002 | ralimetinib -0.04 | [2] -0.178 | [3] -0.148 | [4] -0.069 | pinometostat -0.05 | [5] 0.02 | [6] 0.008

CHMP4C (UniProt Q96CF2)
Sequence of UniProt Q96CF2 (Q96CF2 whole entry, looked up): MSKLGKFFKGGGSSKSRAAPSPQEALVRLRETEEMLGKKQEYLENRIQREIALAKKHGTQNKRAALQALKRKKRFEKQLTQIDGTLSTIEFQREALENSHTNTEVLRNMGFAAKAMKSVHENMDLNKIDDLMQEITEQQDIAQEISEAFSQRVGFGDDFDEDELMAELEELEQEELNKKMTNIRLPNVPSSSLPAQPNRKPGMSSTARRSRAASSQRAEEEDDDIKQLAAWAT
inactive: IRAK-1-4 Inhibitor I 0.097 | ibrutinib -0.022 | [1] -0.028 | ralimetinib -0.087 | [2] -0.018 | [3] -0.099 | [4] 0.039 | pinometostat -0.095 | [5] 0.021 | [6] -0.019

CHAC2 (UniProt Q8WUX2)
Sequence of UniProt Q8WUX2 (Q8WUX2 whole entry, looked up): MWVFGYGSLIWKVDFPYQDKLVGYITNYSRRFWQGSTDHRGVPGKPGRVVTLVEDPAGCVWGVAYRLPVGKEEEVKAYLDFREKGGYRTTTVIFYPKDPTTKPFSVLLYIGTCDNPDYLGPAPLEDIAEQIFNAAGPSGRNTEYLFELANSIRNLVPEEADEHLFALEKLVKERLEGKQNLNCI
inactive: IRAK-1-4 Inhibitor I 0.038 | ibrutinib -0.058 | [1] -0.009 | ralimetinib -0.021 | [2] 0.085 | [3] 0.03 | [4] 0 | pinometostat 0.01 | [5] -0.061 | [6] -0.036

CSK (UniProt P41240)
Sequence of UniProt P41240 (P41240 whole entry, looked up): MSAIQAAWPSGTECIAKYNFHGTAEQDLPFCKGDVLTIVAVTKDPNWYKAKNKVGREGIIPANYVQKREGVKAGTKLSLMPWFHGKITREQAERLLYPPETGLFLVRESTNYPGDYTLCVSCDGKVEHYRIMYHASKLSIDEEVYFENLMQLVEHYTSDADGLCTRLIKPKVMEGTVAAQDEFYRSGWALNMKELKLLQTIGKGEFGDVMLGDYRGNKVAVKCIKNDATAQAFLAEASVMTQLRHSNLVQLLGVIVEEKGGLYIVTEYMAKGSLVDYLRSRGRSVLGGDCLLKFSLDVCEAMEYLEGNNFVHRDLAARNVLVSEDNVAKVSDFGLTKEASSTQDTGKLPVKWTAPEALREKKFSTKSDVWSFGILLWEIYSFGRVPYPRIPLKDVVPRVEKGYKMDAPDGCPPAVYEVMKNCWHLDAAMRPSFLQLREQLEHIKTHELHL
inactive: IRAK-1-4 Inhibitor I -0.016 | ibrutinib 0.074 | [1] 0.111 | ralimetinib 0.011 | [2] -0.034 | [3] -0.131 | [4] 0.031 | pinometostat 0 | [5] -0.016 | [6] -0.011

CNDP2 (UniProt Q96KP4)
Sequence of UniProt Q96KP4 (Q96KP4 whole entry, looked up): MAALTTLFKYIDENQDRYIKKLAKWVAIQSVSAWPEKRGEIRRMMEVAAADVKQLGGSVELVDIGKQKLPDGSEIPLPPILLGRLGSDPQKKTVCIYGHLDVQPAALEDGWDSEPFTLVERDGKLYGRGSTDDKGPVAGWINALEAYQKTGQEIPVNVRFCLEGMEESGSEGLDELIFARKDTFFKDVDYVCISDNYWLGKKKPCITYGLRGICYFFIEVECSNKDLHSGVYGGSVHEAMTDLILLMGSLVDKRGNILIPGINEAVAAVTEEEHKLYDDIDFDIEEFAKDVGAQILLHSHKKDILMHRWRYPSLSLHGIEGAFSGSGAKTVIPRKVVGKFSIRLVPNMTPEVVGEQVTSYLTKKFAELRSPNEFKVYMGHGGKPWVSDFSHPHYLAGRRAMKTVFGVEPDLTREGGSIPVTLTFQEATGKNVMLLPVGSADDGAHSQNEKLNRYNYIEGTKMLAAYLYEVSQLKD
inactive: IRAK-1-4 Inhibitor I 0.098 | ibrutinib 0.002 | [1] -0.01 | ralimetinib 0.07 | [2] -0.005 | [3] -0.011 | [4] -0.029 | pinometostat -0.035 | [5] -0.011 | [6] 0.042

CPSF6 isoform 2 (UniProt Q16630)
Sequence of UniProt Q16630 (Q16630 whole entry, looked up): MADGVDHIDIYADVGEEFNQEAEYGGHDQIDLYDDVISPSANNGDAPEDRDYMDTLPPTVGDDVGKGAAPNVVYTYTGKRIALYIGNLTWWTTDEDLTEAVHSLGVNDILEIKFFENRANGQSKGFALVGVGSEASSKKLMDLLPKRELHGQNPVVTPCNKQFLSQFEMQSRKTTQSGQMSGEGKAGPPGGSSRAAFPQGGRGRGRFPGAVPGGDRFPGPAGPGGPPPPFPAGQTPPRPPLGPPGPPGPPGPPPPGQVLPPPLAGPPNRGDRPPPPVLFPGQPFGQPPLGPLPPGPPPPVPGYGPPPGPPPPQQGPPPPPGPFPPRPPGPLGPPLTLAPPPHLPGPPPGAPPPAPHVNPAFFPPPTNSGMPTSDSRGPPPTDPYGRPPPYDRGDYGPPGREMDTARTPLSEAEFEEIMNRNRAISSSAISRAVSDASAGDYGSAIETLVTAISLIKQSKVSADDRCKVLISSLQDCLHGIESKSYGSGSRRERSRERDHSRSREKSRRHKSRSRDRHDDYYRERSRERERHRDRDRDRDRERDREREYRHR
inactive: IRAK-1-4 Inhibitor I -0.047 | ibrutinib 0 | ralimetinib -0.017 | [2] 0.02 | [3] -0.029 | [4] -0.053 | pinometostat 0.004 | [5] -0.042 | [6] 0.195
active: [1] -0.599
